Laboratory results reported in PubChem BioAssay (NCI).
The panel holds about 83,000 compounds, 20% with a hit somewhere; the sample as a whole holds those more often.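 A percent growth of 40 corresponds to 60% growth inhibition; 0 means no net growth; -100 means all cells died. Active threshold: below 10.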 Calls of active or inactive are those of the source.

What follows are compounds tested on TK-10 renal (assay: NCI-60 one-dose screen, 48 h (100 = growth as untreated, 0 = no growth, -100 = all killed)). Settings: 10 µM.
With `COc1ccc(CN2[C@H](C(=O)NCc3ccc(C(=O)NO)cc3)Cc3c([nH]c4ccccc34)[C@H]2C2CC2)cc1` the growth was 53.2% (inactive). `COc1ccc(C2N(c3ccc(Br)cc3)N=C(C(C)=O)N2[C@H]2[C@H](OC(C)=O)O[C@H](COC(C)=O)[C@@H](OC(C)=O)[C@@H]2OC(C)=O)cc1` (stereo not given in full) was tested, and the growth was 68.9% (inactive). For `CN(CCF)c1ccc(/C=C/C(=O)c2ccc(N)cc2O)cc1`, the growth was 100% (inactive).

These compounds were tested on ACHN renal in the same assay as above. Settings: 10 µM.
`Cc1ccc(/C=C/C(=O)c2ccc(NC(=O)CSc3nnc(-c4c[nH]c5ccccc45)n3-c3ccccc3)cc2)cc1` was tested, and the growth was 78.3% (inactive). With `CCCn1c(O)c(N=Nc2nc(-c3cc4ccccc4oc3=O)cs2)c2cc(Br)ccc21` the growth was 91.1% (inactive). For `COc1ccc2[nH]c(=O)c(CSc3nccc(-c4ccc(Cl)cc4)n3)cc2c1`, the growth was -46.2% (active). `COc1cc(/C=C/C(=O)c2cc(OC)c(OC)c(OC)c2)ccc1Oc1nc(Nc2ccc(F)cc2)nc(N(C)C)n1` was tested, and the growth was -82.3% (active). `c1ccc(C(=C(c2ccc(OCCN3CCCCC3)cc2)c2ccc(OCCN3CCCCC3)cc2)C2CCCC2)cc1` was tested, and the growth was 80.3% (inactive). In the case of `Cc1ccc(/C=C(\C#N)n2nnc3c(F)cccc32)cc1`, the growth is reported as 19.7% (inactive). For `O=C1Nc2ccc(F)cc2/C1=C/c1cccc(OCc2ccccn2)c1`, the growth was 37.9% (inactive). With `Cc1ccc(-c2cc(C(=O)N=Nc3c(O)[nH]c4ccc(Br)cc34)c3ccccc3n2)cc1` the growth was 52.3% (inactive). In the case of `Cc1cc(C)nc(NS(=O)(=O)c2ccc(N/C(N)=N/c3nccc(-c4ccccc4)n3)cc2)n1`, the growth is reported as 61.7% (inactive). For `COc1ccc(NC(=O)Nc2ccc(OCC(=O)N=Nc3c(O)[nH]c4ccc([N+](=O)[O-])cc34)cc2)cc1`, the growth was 102% (inactive). For `COc1ccc(-c2nc(Nc3ccccc3S(N)(=O)=O)c3ccccc3n2)cc1`, the growth was 15.3% (inactive). With `CCCCCc1ccc(S(=O)(=O)N(C(C)=O)c2cc(-c3csc(N(C)C(C)=O)n3)ccc2N2CCN(C)CC2)cc1` the growth was 30.1% (inactive). With `NS(=O)(=O)c1ccc(N=Nc2c(O)n(CC(=O)Nc3ccccc3Br)c3ccccc23)cc1` the growth was 13.9% (inactive). For `CN(C)c1nc(NCCNS(=O)(=O)c2ccc(C(=O)/C=C/c3ccccc3)cc2)nc(Nc2ccc(F)cc2)n1`, the growth was 12.7% (inactive). `CC1=C2C(=C[C@@](C)(COCOCCCl)[C@@H]2O)C(=O)[C@](C)(O)C12CC2` was tested, and the growth was -48% (active). `COC[C@@H](CC(C)C)N=C1NC(=O)/C(=C/c2ccc3ncoc3c2)N1` was tested, and the growth was 7.63% (active). For `CC1=C2C(=C[C@@](C)(CO)[C@@H]2O)/C(=N\N)[C@](C)(O)C12CC2`, the growth was -18.6% (active). With `CN1CCc2c(sc3ncnc(N/N=C/c4ccc5ccccc5c4)c23)C1` the growth was 67.2% (inactive). `Cc1cccc(-c2nc(Nc3ccccc3C(=O)O)c3ccccc3n2)c1` was tested, and the growth was 36.4% (inactive). In the case of `COc1ccc2[nH]c(O)c(N=NC(=O)COc3ccc(NC(=O)Nc4ccc(Cl)cc4)cc3)c2c1`, the growth is reported as 100% (inactive). With `CN1CCN(Cc2ccc(NC(=O)c3cncc(C#Cc4cnc5ccc(N[C@H]6CCOC6)nn45)c3)cc2C(F)(F)F)CC1` the growth was -100% (active). With `N#Cc1c(Cl)nc(SCc2ccc(F)cc2)nc1-c1ccc(F)cc1` the growth was 99.5% (inactive). With `CONC[C@]1(C)C=C2C(=O)[C@](C)(O)C3(CC3)C(C)=C2[C@H]1O` the growth was -25.7% (active). `CCCCOc1ccc(Nc2nc3ccccc3nc2Nc2ccc(OCCCC)cc2)cc1` was tested, and the growth was 97.7% (inactive). For `C=C1CCC2C3(C)COC(c4cccc(F)c4)OC3CCC2(C)C1CC(O)C1=CCOC1=O` (stereo not given), the growth was 68.6% (inactive). With `COc1ccc(/C=N/N=C(\C)c2ccc3c(c2)Nc2ccccc2S3)cc1O` the growth was 43.3% (inactive). In the case of `O=S(=O)(Nc1ncccn1)c1ccc(-n2c(-c3ccc(Br)cc3)nc(-c3ccccc3)c2-c2ccccc2)cc1`, the growth is reported as 38.5% (inactive). With `C[C@H]1[C@H](C)CC[C@]2(COC(=O)CCC(=O)NCC#CCN3CCNCC3)CC[C@]3(C)C(=CC[C@@H]4[C@@]5(C)CCCNC(C)(C)[C@@H]5CC[C@]43C)[C@H]12` the growth was 59.4% (inactive). For `CN1CCN(Cc2ccc(C(=O)Nc3cccc(Nc4ccc5c(O)cccc5n4)c3)cc2C(F)(F)F)CC1`, the growth was -23.4% (active). `CC(=O)Nc1ccc(-c2cn(-c3cccc(C(=O)Nc4cccc(OC(F)(F)F)c4)c3)nn2)cn1` was tested, and the growth was 101% (inactive). With `CCOC(=O)C1=C(N)N(c2ccccc2)C2=C(C(=O)CC(C)(C)C2)C1c1ccccc1OC` (stereo not given) the growth was 103% (inactive). In the case of `O=c1[nH]c2ccccc2cc1CSc1ccc(Nc2nccc(-c3ccc(C(F)(F)F)cc3)n2)cc1`, the growth is reported as -29.1% (active). `COC(=O)C[C@](O)(CCCC(C)(C)O)C(=O)O[C@H]1C(OC)=C[C@@]23CCC(=O)N2CCc2cc4c(cc2[C@@H]13)OCO4` was tested, and the growth was 101% (inactive). With `COc1ccc2[nH]c(O)c(N=NC(=O)c3cc(-c4ccc(C)cc4)nc4ccccc34)c2c1` the growth was 81% (inactive). `COc1ccc(CN2[C@H](C(=O)NCc3ccc(C(=O)NO)cc3)Cc3c([nH]c4ccccc34)[C@H]2C2CC2)cc1` was tested, and the growth was 76.4% (inactive). With `COc1ccc(C2N(c3ccc(Br)cc3)N=C(C(C)=O)N2[C@H]2[C@H](OC(C)=O)O[C@H](COC(C)=O)[C@@H](OC(C)=O)[C@@H]2OC(C)=O)cc1` (stereo not given in full) the growth was 61.1% (inactive). With `CN(CCF)c1ccc(/C=C/C(=O)c2ccc(N)cc2O)cc1` the growth was 79.3% (inactive).
